The source of these data is PubChem BioAssay (EPA / NIEHS).

Molecules are shown by their SMILES. Calls of active or inactive are those of the source. The calls were made as follows: active = hit-call score of the fitted dose curve at least 0.9, where 1 is the maximum; inactive = score below 0.9.

Settings in all cases: mRNA level, 48 h; actives raise or lower the signal
Read-out in test [1]: Bcl-2 (BID) gene, BID (gene 637)
Kind of test: LTEA_HepaRG_BID: Life Technologies and Expression Analysis (LTEA) Assay for Bcl-2 (BID) gene using HepaRG (AID 2283476). The method, boiled down:
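Gene expression by qRT-PCR in HepaRG cells after 48 h exposure, duplicate wells, eight half-log concentrations topping at 100 uM in 0.5% DMSO. Normalized to ACTB, GAPDH, POLR2A; bidirectional fitting relative to DMSO.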

Read-out in test [2]: Caspase-3 (Homo sapiens) (UniProt P42574)
The test is described as follows: LTEA_HepaRG_CASP3: Life Technologies and Expression Analysis (LTEA) Assay for cysteine-aspartic acid protease (CASP3) using HepaRG (AID 2283477). In outline: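 In HepaRG liver cells dosed for 48 h at up to 100 uM (eight-point, duplicate), CASP3 expression changes are scored by qRT-PCR. Activity is fitted in both directions with 0.5% DMSO as baseline.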

Read-out in test [3]: Cytochrome P450 (CYP24A1), CYP24A1 (gene 1591)
The test is described as follows: LTEA_HepaRG_CYP24A1: Life Technologies and Expression Analysis (LTEA) Assay for Cytochrome P450 (CYP24A1) using HepaRG (AID 2283478). In outline: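 Human liver HepaRG cultures receive each chemical for 48 h across an eight-point half-log series topping at 100 uM in 0.5% DMSO. Induction or suppression of CYP24A1 mRNA is scored relative to vehicle after housekeeping-gene normalization.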

Read-out in test [4]: Cytochrome P450 (CYP1A2), CYP1A2 (gene 1544)
Kind of test: LTEA_HepaRG_CYP1A2: Life Technologies and Expression Analysis (LTEA) Assay for Cytochrome P450 (CYP1A2) using HepaRG (AID 2283479). In outline: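 Assesses CYP1A2 mRNA in human HepaRG liver cells after 48 h chemical exposure at up to 100 uM. Values come from qRT-PCR with bidirectional curve fitting relative to DMSO.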

Read-out in test [5]: cysteine-aspartic acid protease (CASP8), CASP8 (gene 841)
The test is described as follows: LTEA_HepaRG_CASP8: Life Technologies and Expression Analysis (LTEA) Assay for cysteine-aspartic acid protease (CASP8) using HepaRG (AID 2283480). The method, boiled down:
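Differentiated HepaRG cells in serum-free induction medium, 48 h exposure, eight-point half-log series from 100 uM in 0.5% DMSO, duplicates. CASP8 mRNA by qRT-PCR, normalized to ACTB, GAPDH, POLR2A; bidirectional fit versus DMSO.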

Read-out in test [6]: Cytochrome P450 (CYP2B6), CYP2B6 (gene 1555)
Kind of test: LTEA_HepaRG_CYP2B6: Life Technologies and Expression Analysis (LTEA) Assay for Cytochrome P450 (CYP2B6) using HepaRG (AID 2283481). In outline: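 Using 48 h treatment of HepaRG cells in serum-free induction medium, concentrations spanned half-log steps from 100 uM in 0.5% DMSO vehicle. CYP2B6 mRNA induction or loss is scored by qRT-PCR against DMSO.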

Read-out in test [7]: Cytochrome P450 2C19 (Homo sapiens) (UniProt P33261)
Kind of test: LTEA_HepaRG_CYP2C19: Life Technologies and Expression Analysis (LTEA) Assay for CYP2C19 using HepaRG (AID 2283482). In outline:
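Human HepaRG liver cells received test chemicals for 48 h (highest 100 uM, half-log dilutions in 0.5% DMSO). CYP2C19 mRNA induction or loss is read by multiplexed qRT-PCR and fitted in both directions versus vehicle.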

Read-out in test [8]: CYP2C8 (gene 1558)
Kind of test: LTEA_HepaRG_CYP2C8: Life Technologies and Expression Analysis (LTEA) Assay for CYP2C8 using HepaRG (AID 2283483). In outline:
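Differentiated HepaRG cells in serum-free induction medium exposed 48 h in duplicate to 8 half-log concentrations from 100 uM in 0.5% DMSO. CYP2C8 mRNA by qRT-PCR normalized to ACTB, GAPDH, POLR2A; bidirectional fit versus DMSO.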

Read-out in test [9]: CYP2E1 (gene 1571)
Kind of test: LTEA_HepaRG_CYP2E1: Life Technologies and Expression Analysis (LTEA) Assay for CYP2E1 using HepaRG (AID 2283485). The method, boiled down: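 HepaRG cells, plated 48 h, then exposed 48 h in serum-free induction medium to eight half-log concentrations from 100 uM in 0.5% DMSO, duplicate. CYP2E1 mRNA by qRT-PCR, normalized to ACTB/GAPDH/POLR2A; bidirectional fit versus DMSO.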

Read-out in test [10]: CYP4A11 (gene 1579)
The test is described as follows: LTEA_HepaRG_CYP4A11: Life Technologies and Expression Analysis (LTEA) Assay for CYP4A11 using HepaRG (AID 2283486). The method, boiled down: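 Readout is CYP4A11 mRNA induction or suppression (qRT-PCR, ACTB/GAPDH/POLR2A normalization) in human HepaRG cells after 48 h chemical treatment, concentrations to 100 uM in 0.5% DMSO, fitted bidirectionally against vehicle.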

Read-out in test [11]: Cytochrome P450 3A4 (Homo sapiens) (UniProt P08684)
Kind of test: LTEA_HepaRG_CYP3A4: Life Technologies and Expression Analysis (LTEA) Assay for CYP3A4 using HepaRG (AID 2283487). In outline:
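Differentiated HepaRG cells in serum-free induction medium exposed in duplicate for 48 h to 8 half-log concentrations up to 100 uM in 0.5% DMSO. CYP3A4 mRNA measured by qRT-PCR normalized to ACTB, GAPDH and POLR2A; bidirectional fit versus DMSO.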

Read-out in test [12]: DNA damage-inducible transcript 3 (DDIT3), DDIT3 (gene 1649)
Kind of test: LTEA_HepaRG_DDIT3: Life Technologies and Expression Analysis (LTEA) Assay for DNA damage-inducible transcript 3 (DDIT3) using HepaRG (AID 2283488). The method, boiled down: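 HepaRG cells, 48 h after plating, exposed 48 h in serum-free induction medium to 8 half-log concentrations up to 100 uM in 0.5% DMSO, in duplicate. DDIT3 mRNA measured by TaqMan qRT-PCR, normalized to ACTB, GAPDH and POLR2A. Fitted bidirectionally against DMSO.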

Read-out in test [13]: Pro-epidermal growth factor (Homo sapiens) (UniProt P01133)
The test is described as follows: LTEA_HepaRG_EGF: Life Technologies and Expression Analysis (LTEA) Assay for Epidermal growth factor (EGF) using HepaRG (AID 2283489). The method, boiled down: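 EGF expression changes in human HepaRG cells are scored by bidirectional fitting relative to 0.5% DMSO controls. Chemicals are tested at eight half-log concentrations up to 100 uM for 48 h in serum-free induction medium.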

Read-out in test [14]: Early growth response protein 1 (EGR1) transcription factor, EGR1 (gene 1958)
Kind of test: LTEA_HepaRG_EGR1: Life Technologies and Expression Analysis (LTEA) Assay for Early growth response protein 1 (EGR1) transcription factor using HepaRG (AID 2283490). In outline:
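Differentiated HepaRG cells in serum-free induction medium exposed 48 hours, duplicate, to 8 half-log concentrations up to 100 uM in 0.5% DMSO. EGR1 mRNA measured by TaqMan qRT-PCR, normalized to ACTB, GAPDH, POLR2A; bidirectional fit versus DMSO.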

Read-out in test [15]: Ezrin (EZR), EZR (gene 7430)
Kind of test: LTEA_HepaRG_EZR: Life Technologies and Expression Analysis (LTEA) Assay for Ezrin (EZR) using HepaRG (AID 2283491). The method, boiled down:
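Differentiated human HepaRG cells, 48 h after plating, were exposed in serum-free induction medium for 48 hours to eight half-log concentrations up to 100 uM in 0.5% DMSO. EZR mRNA was measured by TaqMan qRT-PCR, normalized to ACTB, GAPDH and POLR2A, and fitted bidirectionally against DMSO.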

Read-out in test [16]: Cytochrome P450 3A7 (Homo sapiens) (UniProt P24462)
Kind of test: LTEA_HepaRG_CYP3A7: Life Technologies and Expression Analysis (LTEA) Assay for CYP3A7 using HepaRG (AID 2283492). In outline:
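Cells were thawed, plated, cultured 48 h, then treated for a further 48 h with chemicals (eight-point half-log series from 100 uM, 0.5% DMSO). RNA was isolated and CYP3A7 expression quantified by qRT-PCR normalised to ACTB, GAPDH and POLR2A.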

Read-out in test [17]: CYP3A5 (gene 1577)
Kind of test: LTEA_HepaRG_CYP3A5: Life Technologies and Expression Analysis (LTEA) Assay for CYP3A5 using HepaRG (AID 2283493). The method, boiled down: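 HepaRG cells, plated 48 h then in serum-free induction medium, dosed in duplicate for 48 h with eight half-log concentrations up to 100 uM in 0.5% DMSO. Gene mRNA by Fluidigm TaqMan qRT-PCR, normalized to ACTB, GAPDH, POLR2A.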

Read-out in test [18]: Cytochrome P450 4A22 (Homo sapiens) (UniProt Q5TCH4)
The test is described as follows: LTEA_HepaRG_CYP4A22: Life Technologies and Expression Analysis (LTEA) Assay for Cytochrome P450 4A22 (CYP4A22) using HepaRG (AID 2283495). The method, boiled down: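 Cryopreserved HepaRG cells, plated and cultured 48 h, then switched to serum-free induction medium and treated 48 h (duplicates, up to 100 uM, half-log steps, 0.5% DMSO). Expression change of CYP4A22 was fitted bidirectionally against vehicle.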

Read-out in test [19]: Fatty Acid-Binding Protein 1 (FABP1), FABP1 (gene 2168)
The test is described as follows: LTEA_HepaRG_FABP1: Life Technologies and Expression Analysis (LTEA) Assay for Fatty Acid-Binding Protein 1 (FABP1) using HepaRG (AID 2283494). The method, boiled down: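 Differentiated human HepaRG cells exposed 48 h in serum-free induction medium to eight half-log concentrations up to 100 uM (0.5% DMSO), duplicate. FABP1 mRNA by qRT-PCR, normalised to ACTB, GAPDH, POLR2A; bidirectional fitting against DMSO.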

Read-out in test [20]: CYP2C9 (gene 1559)
Kind of test: LTEA_HepaRG_CYP2C9: Life Technologies and Expression Analysis (LTEA) Assay for CYP2C9 using HepaRG (AID 2283484). The method, boiled down: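 Differentiated human HepaRG cells in serum-free induction medium were exposed 48 h to chemicals in 8-point half-log series from 100 uM (0.5% DMSO), in duplicate. CYP2C9 mRNA was measured by qRT-PCR, normalized to ACTB/GAPDH/POLR2A, with bidirectional fitting versus DMSO.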

Sequence of Cytochrome P450 3A7 (Homo sapiens) (P24462 whole entry, looked up): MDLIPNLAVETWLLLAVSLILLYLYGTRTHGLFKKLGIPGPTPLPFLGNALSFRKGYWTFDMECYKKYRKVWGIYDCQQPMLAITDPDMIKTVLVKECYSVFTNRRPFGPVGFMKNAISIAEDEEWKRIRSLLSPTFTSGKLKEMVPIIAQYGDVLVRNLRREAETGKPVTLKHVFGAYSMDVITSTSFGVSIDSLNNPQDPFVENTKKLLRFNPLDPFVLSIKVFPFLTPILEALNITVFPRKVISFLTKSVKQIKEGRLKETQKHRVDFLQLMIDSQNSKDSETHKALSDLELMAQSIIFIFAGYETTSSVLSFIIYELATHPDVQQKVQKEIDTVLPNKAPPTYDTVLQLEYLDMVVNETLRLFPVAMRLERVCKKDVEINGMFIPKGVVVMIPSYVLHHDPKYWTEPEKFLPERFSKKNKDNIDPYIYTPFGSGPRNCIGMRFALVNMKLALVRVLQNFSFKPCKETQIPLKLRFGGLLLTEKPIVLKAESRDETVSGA
Sequence of Caspase-3 (Homo sapiens) (P42574 whole entry, looked up): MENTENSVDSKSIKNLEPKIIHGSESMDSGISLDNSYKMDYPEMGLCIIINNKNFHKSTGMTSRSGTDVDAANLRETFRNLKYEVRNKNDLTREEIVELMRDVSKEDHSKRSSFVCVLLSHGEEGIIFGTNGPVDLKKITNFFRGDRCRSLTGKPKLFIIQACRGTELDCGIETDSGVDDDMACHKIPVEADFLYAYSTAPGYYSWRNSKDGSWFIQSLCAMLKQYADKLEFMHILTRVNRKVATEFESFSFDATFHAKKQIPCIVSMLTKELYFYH
Sequence of Cytochrome P450 3A4 (Homo sapiens) (P08684 whole entry, looked up): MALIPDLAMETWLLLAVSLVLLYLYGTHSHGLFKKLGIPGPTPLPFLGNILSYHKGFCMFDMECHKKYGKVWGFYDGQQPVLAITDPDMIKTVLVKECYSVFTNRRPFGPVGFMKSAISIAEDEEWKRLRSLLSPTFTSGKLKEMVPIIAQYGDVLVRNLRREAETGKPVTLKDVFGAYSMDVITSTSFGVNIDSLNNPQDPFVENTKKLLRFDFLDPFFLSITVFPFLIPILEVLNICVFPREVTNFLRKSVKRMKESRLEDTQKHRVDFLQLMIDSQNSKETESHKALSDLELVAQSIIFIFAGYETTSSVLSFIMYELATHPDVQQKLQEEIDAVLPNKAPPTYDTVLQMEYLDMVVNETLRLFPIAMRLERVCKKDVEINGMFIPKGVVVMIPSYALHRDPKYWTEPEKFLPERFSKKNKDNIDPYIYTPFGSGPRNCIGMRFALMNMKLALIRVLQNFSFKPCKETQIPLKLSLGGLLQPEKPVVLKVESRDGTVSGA
Sequence of Cytochrome P450 2C19 (Homo sapiens) (P33261 whole entry, looked up): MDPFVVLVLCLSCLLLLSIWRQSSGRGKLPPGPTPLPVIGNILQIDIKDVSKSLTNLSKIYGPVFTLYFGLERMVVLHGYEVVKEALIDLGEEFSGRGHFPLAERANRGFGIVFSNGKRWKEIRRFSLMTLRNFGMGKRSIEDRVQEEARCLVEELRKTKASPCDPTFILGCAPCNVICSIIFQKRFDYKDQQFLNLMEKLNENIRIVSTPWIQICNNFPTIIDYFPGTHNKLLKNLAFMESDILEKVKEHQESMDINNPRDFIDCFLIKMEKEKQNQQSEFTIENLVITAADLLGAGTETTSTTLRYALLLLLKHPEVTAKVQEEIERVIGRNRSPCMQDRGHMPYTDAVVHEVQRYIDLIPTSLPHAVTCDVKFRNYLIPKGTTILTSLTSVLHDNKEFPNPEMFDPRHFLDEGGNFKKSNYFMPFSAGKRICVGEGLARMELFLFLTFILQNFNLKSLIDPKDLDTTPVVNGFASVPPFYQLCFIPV

What is called AC50 is the midpoint of the concentration-response curve, whichever way the signal moves. Consider `C#CCC1=C(C)C(OC(=O)C2C(C=C(C)C)C2(C)C)CC1=O` (stereo not given), for which the compound was classed as inactive in [1], in test [2], in [3], in [4], in [5] and in test [7]. The compound was classed as inactive in test [8], in [11], in test [12], in test [15], in test [16] and in test [17]. Also, the AC50 in test [6] is 12.1 µM (active); in test [9], 73.3 µM (active); in test [10] it was 49.8 µM (active); in test [13] it was 11.1 µM (active); in test [14], 49.8 µM (active); in test [18], 81.5 µM (active).

`CCOP(=S)(OCC)Oc1ccc2c(C)c(Cl)c(=O)oc2c1`: the outcome in [1], in test [2], in test [3], in test [5], in [8] and in test [13] was inactive. The compound was classed as inactive in [14], in test [15], in test [16] and in [17]. Besides, the AC50 in [4] was 4.03 µM (active); in test [6], 2.49 µM (active); in [7], 12.6 µM (active); in test [9], 31.6 µM (active); in test [10], 50 µM (active); in test [12] it was 80.3 µM (active). In addition, the AC50 in [19] was 24.6 µM (active); in test [18] it was 50 µM (active).

On to `CC(C)=CC1C(C(=O)OCN2C(=O)C3=C(CCCC3)C2=O)C1(C)C` (stereo not given), for which the outcome in test [1], in test [2], in [3], in test [5], in [8] and in test [20] was inactive. For the same compound, the call in [9], in test [10], in test [11], in test [12], in [13] and in test [14] was inactive. The outcome in test [15], in test [16], in test [17], in test [19] and in [18] was inactive. For the same compound, the AC50 was 31.5 µM (active) in test [4] and 50 µM (active) in test [6].
